Compounds without any hit were thinned out: in the full panel of roughly 83,000, 20% have a hit.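 Each cell line was grown in a 96-well plate and treated with one concentration of compound for 48 hours. Values below 10 were considered active.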 Unmarked numbers belong to inactive results. The source made the active and inactive calls.

For the experiment, the system named is HL-60(TB) leukemia. Kind of experiment: NCI-60 one-dose screen, 48 h (100 = growth as untreated, 0 = no growth, -100 = all killed). The settings on record: 10 µM unless noted.
As for `COc1cc(/C=C/C(=O)c2cc(-c3ccccc3)ccc2O)cc(OC)c1OC`, the growth was 42.6%. Under `c1nc2ccc(-c3cc4ccc5[nH]ncc5c4c4c3CCCC4)cc2[nH]1` stands 30.9%; under `Cc1c(Cl)cccc1NC(=O)c1sc2nc3c(cc2c1N)CN(Cc1ccccc1)CC3`, -22.9% (active). Consider `CCOC(=O)n1cc(-c2nonc2-c2cn(C)c3ncccc23)c2cc(F)ccc21`, for which the growth was 92.8%. As to `CC(C)(C)c1cc(C(C)(C)c2ccccc2)cc(Cc2cc(C(C)(C)c3ccccc3)cc(C(C)(C)C)c2O)c1O`, the growth is 112%. For `COc1cc(C2=NOC(c3cc(OC)c(OC)c(OC)c3)C2)ccc1OCCCCOc1cc2c(cc1OC)C(=O)N1CCC[C@H]1C=N2` (stereo not given in full), the growth is -22.7% (active).

As for `CCN(CC)c1ccc(C(=O)c2ccccc2)cc1`, the growth was 87.4%. The result for `COc1ccc(-n2cnc3cc(C(=O)N4CCCCC4)ccc32)cc1` reads 105%. For the molecule `COc1cccc(-c2nn(-c3ccccc3)cc2-c2ccnc(NCCCNC(=O)c3cccc(C(F)(F)F)c3)c2)c1`, the growth was 7.43% (active). Under `O=C(NS(=O)(=O)c1ccccc1)n1cc(-c2ccncc2)c(-c2cc(O)cc(Cl)c2)n1` stands 103%. In the case of `N=C(N)c1ccc(-c2ccc(-c3ccc(Cl)cc3Cl)s2)cc1F`, the growth is -49.7% (active). `COc1ccc2oc(=O)cc(C3c4ccc([nH]4)C(c4cc(=O)oc5ccc(OC)cc45)c4ccc([nH]4)C(c4cc(=O)oc5ccc(OC)cc45)c4ccc([nH]4)C(c4cc(=O)oc5ccc(OC)cc45)c4ccc3[nH]4)c2c1` (stereo not given): the growth was -14.5% (active). As to `CCCCC/C=N/Nc1nc(C)cc(=O)[nH]1`, the growth was 108%.

As to `O=C(NC(=S)Nc1ccccn1)c1ccccc1`, the growth is 95.8%.

For the molecule `Oc1ccc(-c2nc3ccc4[nH]ncc4c3c3c2CCCC3)c2cccnc12`, the growth was -8.83% (active). In the case of `N#CN1CC[C@H](C(=O)Nc2cc3cc(C(N)=O)ccc3cn2)C1`, the growth was -37.1% (active). Under `C=C1C(=O)O[C@H]2[C@H]1CC/C(COC(=O)/C=C\C(=O)NCc1ccc(Cn3c(=O)sn(CCCCC)c3=O)cc1)=C\CC[C@@]1(C)O[C@@H]21` stands -17.6% (active); under `Nc1ccc(S(=O)(=O)Nc2ccnn2-c2ccccc2)cc1`, 102%. Turning to `CC1=CN2C(=NC3=C(CCCC/C3=C\c3ccccc3)C2c2ccccc2)S1` (stereo not given), the growth is 102%. The result for `O=C1CCCN1C1CCN(Cc2cc3ccccc3[nH]c2=O)c2ccccc21` (stereo not given) reads 95.6%; that for `O=[N+]([O-])c1ccc(N/N=C/c2ccccc2O)nc1`, 0.837% (active); that for `CC(CN1CCN(CC(C)Nc2ccnc3cc(Cl)ccc23)CC1)Nc1ccnc2cc(Cl)ccc12` (stereo not given), 19.8%. Turning to `O=C(Nc1ccc2c(c1)-c1ccccc1C2)C1CC(=O)N(c2ccc3c(c2)OCO3)C1` (stereo not given), the growth is 112% [50 µM]. Take `COc1ccc(-c2nc3ccc(C)cc3c3c2c(=O)n(C)c(=O)n3C)cc1OC`: the growth is 98.1%. `COc1ccc(C(=O)c2nc3ccccc3n2CC(=O)c2ccc(F)cc2)cc1`: the growth was 79.5%. Consider `COc1cnc2c(c1)C(=O)c1c-2n(CCCCl)c(=O)c2ccncc12`, for which the growth was 15.8%.

`Clc1ccc(CCC(Cn2ccnc2)Sc2c(Cl)cccc2Cl)cc1` (stereo not given): the growth was 2.26% (active). The result for `O=C(C[C@]1(O)C(=O)Nc2ccc(Br)cc21)c1ccco1` reads 107%; that for `Cc1ccc2oc(=O)cc(-c3cc(-c4cc5ccccc5oc4=O)nc(N)c3C#N)c2c1`, 93.5%; that for `COc1ccc(-n2cc(-c3ccc(Cl)c(Cl)c3)[nH]c2=O)cc1OC`, 179%. Turning to `C=C(C)[C@@H]1CC[C@]2(C(=O)O)CC[C@]3(C)[C@H](CC[C@@H]4[C@@]5(C)CCC(NC(=O)c6cccc(OC(C)=O)c6OC(C)=O)C(C)(C)[C@@H]5CC[C@]43C)[C@@H]12` (stereo not given in full), the growth was -13.1% (active). For `Nc1cc(-c2ccc(Cl)cc2)nn1-c1nnc(/C=C/c2ccco2)c(=O)[nH]1`, the growth was 52.2%. As for `COC(=O)c1c(-c2ccccc2)csc1NC(=O)c1c(-c2ccccc2)noc1C`, the growth was 28.3%. For `CC(C)(C)n1cc(-c2ccnc(NCCNS(=O)(=O)c3ccc(Br)cc3)c2)c(-c2cccc(O)c2)n1`, the growth is -8.19% (active). For the molecule `Cc1cc(O)c(C2=NN(c3ccc(S(N)(=O)=O)cc3)C(/C=C/c3ccccc3)C2)cc1Cl` (stereo not given), the growth was 89.7%. Take `CO[C@@H](C(=O)N1Cc2[nH]nc(NC(=O)c3ccc(N4CCN(C)CC4)cc3)c2C1)c1ccccc1`: the growth was 16.8%.

Consider `O=C(CCCN1CCC(O)(c2ccc(Br)cc2)CC1)c1ccc(F)cc1`, for which the growth was 72.5%. Regarding `Fc1ccc(NC(c2ccc(F)cc2)C2CCN(CCCCc3ccccc3)CC2)cc1` (stereo not given), the growth is 10.8%. As for `CSc1nc(Nc2cccc(NC(=O)/C(C#N)=C/c3c(Cl)cccc3Cl)c2)c(C#N)c(-c2cccc([N+](=O)[O-])c2)n1`, the growth is 58.3%. With `O=C(CN1C(=O)/C(=C/c2ccco2)SC1=S)NCCc1c[nH]c2ccc(F)cc12`, the growth is 95.9%.

Values taken from PubChem BioAssay (NCI).
